Results: the supplement of paper PMC10849652
Targets with a hit are over-represented here; the source holds about 8,800 in all. About 0.5% of all pairs of compound and target were hits. A number with no mark means an inactive call.

Tests used:
Assay in all cases: log2 fold change, soluble protein after heating vs DMSO (PISA); higher = thermal stabilisation; K562 lysate, 10 uM; active = over 0.2 and 3.5 SD of the protein, either way, in both replicates (recomputed)
[1] = compound: NCC(=O)Nc1ccc(-n2nc(C(F)(F)F)cc2-c2ccc3c(ccc4ccccc43)c2)cc1
Procedure, shortened: (§1)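 Dounce homogenisation of K562 pellets in PBS pH 7.4 with 1 mM MgCl2 produced a crude extract, used at 1 mg/mL protein. Exposure to 10 μM compound lasted 30 min, and aliquots were then heated for 3 min across 48°C-58°C, pooled and brought to 0.5% NP-40 at 4°C. The supernatant after 21,000xg for 90 min was quantified by TMTpro 16plex LC-MS/MS with channel sums equalised. Duplicate values are given as log-two fold change in thermal stability relative to solvent controls.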

vorinostat = compound: O=C(CCCCCCC(=O)Nc1ccccc1)NO [vorinostat]
Procedure, shortened: as §1

silmitasertib = compound: O=C(O)c1ccc2c(c1)nc(Nc1cccc(Cl)c1)c1ccncc12 [silmitasertib]
Procedure, shortened: as §1

[2] = compound: O=C1NC(=O)C(c2cnc3ccccn23)=C1c1cn2c3c(cc(F)cc13)CN(C(=O)N1CCCCC1)CC2
Procedure, shortened: as §1

entospletinib = compound: c1cn2cc(-c3ccc4cn[nH]c4c3)nc(Nc3ccc(N4CCOCC4)cc3)c2n1 [entospletinib]
Procedure, shortened: as §1

## PI4K2B (UniProt Q8TCG2)
Sequence of UniProt Q8TCG2 (Q8TCG2 whole entry, looked up): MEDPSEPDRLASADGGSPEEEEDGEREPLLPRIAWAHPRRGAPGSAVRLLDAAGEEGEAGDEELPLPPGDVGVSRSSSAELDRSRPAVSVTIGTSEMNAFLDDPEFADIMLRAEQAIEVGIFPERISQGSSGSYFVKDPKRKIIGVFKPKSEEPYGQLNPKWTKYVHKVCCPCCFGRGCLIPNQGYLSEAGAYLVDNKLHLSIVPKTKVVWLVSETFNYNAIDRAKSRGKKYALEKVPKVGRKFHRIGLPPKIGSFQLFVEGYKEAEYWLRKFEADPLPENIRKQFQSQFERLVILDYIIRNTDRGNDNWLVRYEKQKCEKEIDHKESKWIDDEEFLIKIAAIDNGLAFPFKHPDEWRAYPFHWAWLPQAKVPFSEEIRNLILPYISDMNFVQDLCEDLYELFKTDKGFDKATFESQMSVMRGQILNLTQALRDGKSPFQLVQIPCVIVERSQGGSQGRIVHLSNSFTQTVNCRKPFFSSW
[1]
  log2 fold change: -0.038
vorinostat
  log2 fold change: -0.054
silmitasertib
  log2 fold change: 0.041
[2]
  log2 fold change: 0.011
entospletinib
  log2 fold change: 0.014

## PRKCA (UniProt P17252)
[1]
  log2 fold change: -0.045
vorinostat
  log2 fold change: -0.14
silmitasertib
  log2 fold change: 0.044
[2]
  log2 fold change: 0.087
entospletinib
  log2 fold change: 0.018

## PLIN2 (UniProt Q99541)
[1]
  log2 fold change: 0.012
vorinostat
  log2 fold change: 0.063
silmitasertib
  log2 fold change: -0.008
[2]
  log2 fold change: 0.008
entospletinib
  log2 fold change: -0.032

## POMP (UniProt Q9Y244)
[1]
  log2 fold change: -0.016
vorinostat
  log2 fold change: -0.028
silmitasertib
  log2 fold change: 0.05
[2]
  log2 fold change: 0.014
entospletinib
  log2 fold change: -0.12

## PMS1 (UniProt P54277)
[1]
  log2 fold change: 0.01
vorinostat
  log2 fold change: -0.342 (active)
silmitasertib
  log2 fold change: 0.018
[2]
  log2 fold change: 0.026
entospletinib
  log2 fold change: -0.011

## PICALM (UniProt Q13492)
Sequence of UniProt Q13492 (Q13492 whole entry, looked up): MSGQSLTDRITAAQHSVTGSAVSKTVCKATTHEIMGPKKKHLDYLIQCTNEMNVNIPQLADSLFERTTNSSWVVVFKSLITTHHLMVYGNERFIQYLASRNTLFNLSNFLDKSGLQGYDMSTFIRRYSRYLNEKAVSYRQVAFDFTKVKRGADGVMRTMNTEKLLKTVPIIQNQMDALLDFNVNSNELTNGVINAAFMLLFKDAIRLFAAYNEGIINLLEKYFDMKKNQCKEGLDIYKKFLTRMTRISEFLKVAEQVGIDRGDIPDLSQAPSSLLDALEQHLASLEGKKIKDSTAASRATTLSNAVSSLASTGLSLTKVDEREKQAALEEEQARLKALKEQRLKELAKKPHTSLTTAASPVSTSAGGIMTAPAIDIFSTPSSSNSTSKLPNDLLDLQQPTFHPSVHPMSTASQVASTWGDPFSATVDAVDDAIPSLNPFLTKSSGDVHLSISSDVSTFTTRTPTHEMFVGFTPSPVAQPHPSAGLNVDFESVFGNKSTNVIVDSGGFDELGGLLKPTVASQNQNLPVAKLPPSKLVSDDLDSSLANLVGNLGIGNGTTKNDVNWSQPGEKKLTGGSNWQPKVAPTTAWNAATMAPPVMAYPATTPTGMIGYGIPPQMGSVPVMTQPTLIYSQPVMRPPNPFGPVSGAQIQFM
[1]
  log2 fold change: 0.02
vorinostat
  log2 fold change: 0.048
silmitasertib
  log2 fold change: 0.003
[2]
  log2 fold change: -0.019
entospletinib
  log2 fold change: -0.005

## PRMT8 (UniProt Q9NR22)
Sequence of UniProt Q9NR22 (Q9NR22 whole entry, looked up): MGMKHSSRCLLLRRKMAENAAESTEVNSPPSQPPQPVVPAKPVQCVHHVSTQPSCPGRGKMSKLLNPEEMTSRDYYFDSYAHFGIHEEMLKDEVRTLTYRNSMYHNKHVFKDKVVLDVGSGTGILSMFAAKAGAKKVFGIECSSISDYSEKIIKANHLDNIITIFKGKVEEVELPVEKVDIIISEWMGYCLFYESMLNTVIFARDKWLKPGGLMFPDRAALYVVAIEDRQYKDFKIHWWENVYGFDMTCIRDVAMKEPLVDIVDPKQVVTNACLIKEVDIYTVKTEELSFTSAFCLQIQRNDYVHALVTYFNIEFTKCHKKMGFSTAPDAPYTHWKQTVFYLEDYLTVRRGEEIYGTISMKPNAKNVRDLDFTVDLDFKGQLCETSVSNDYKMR
[1]
  log2 fold change: 0.067
vorinostat
  log2 fold change: -0.157
silmitasertib
  log2 fold change: -0.018
[2]
  log2 fold change: -0.017
entospletinib
  log2 fold change: 0.002

## PPP4R2 (UniProt Q9NY27)
[1]
  log2 fold change: -0.007
vorinostat
  log2 fold change: -0.053
silmitasertib
  log2 fold change: -0.016
[2]
  log2 fold change: 0.023
entospletinib
  log2 fold change: -0.001

## POLR2F (UniProt P61218)
[1]
  log2 fold change: -0.019
vorinostat
  log2 fold change: 0.171
silmitasertib
  log2 fold change: 0.008
[2]
  log2 fold change: 0.027
entospletinib
  log2 fold change: -0.086

## PI4KB (UniProt Q9UBF8)
Sequence of UniProt Q9UBF8 (Q9UBF8 whole entry, looked up): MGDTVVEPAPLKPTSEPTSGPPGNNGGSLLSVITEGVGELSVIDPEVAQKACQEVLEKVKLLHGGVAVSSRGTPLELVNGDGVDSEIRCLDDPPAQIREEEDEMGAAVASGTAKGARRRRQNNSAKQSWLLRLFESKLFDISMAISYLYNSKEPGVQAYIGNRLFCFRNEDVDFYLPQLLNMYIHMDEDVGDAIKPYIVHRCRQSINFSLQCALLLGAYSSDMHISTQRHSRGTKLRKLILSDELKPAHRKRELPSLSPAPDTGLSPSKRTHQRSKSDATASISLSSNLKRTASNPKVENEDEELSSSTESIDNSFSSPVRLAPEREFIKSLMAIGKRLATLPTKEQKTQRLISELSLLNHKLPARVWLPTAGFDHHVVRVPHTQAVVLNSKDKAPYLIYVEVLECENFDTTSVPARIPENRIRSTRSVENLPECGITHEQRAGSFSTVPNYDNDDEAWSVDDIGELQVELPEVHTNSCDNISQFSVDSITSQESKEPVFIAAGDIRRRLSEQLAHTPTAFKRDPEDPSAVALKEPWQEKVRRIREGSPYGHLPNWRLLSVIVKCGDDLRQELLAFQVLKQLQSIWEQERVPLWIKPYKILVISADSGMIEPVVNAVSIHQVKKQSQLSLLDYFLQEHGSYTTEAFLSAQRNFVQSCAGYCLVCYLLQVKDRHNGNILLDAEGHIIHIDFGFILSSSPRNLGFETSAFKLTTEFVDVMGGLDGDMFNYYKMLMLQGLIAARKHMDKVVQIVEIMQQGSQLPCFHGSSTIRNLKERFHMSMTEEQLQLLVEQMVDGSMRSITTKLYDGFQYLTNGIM
[1]
  log2 fold change: -0.085
vorinostat
  log2 fold change: -0.132
silmitasertib
  log2 fold change: 0.151
[2]
  log2 fold change: -0.044
entospletinib
  log2 fold change: 0.184

## PFKFB4 (UniProt Q16877)
Sequence of UniProt Q16877 (Q16877 whole entry, looked up): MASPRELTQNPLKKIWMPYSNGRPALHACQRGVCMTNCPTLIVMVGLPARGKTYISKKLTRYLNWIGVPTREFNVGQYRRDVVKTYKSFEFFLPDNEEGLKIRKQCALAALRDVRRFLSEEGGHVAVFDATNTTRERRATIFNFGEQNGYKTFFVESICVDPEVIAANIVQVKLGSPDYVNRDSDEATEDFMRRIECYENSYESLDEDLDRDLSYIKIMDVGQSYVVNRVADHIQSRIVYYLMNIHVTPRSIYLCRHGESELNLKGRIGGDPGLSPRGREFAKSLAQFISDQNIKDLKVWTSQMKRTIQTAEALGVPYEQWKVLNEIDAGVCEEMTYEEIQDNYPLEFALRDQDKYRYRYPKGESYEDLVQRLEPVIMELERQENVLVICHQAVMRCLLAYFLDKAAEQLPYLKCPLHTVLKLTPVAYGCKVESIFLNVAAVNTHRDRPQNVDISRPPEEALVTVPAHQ
[1]
  log2 fold change: 0.007
vorinostat
  log2 fold change: -0.369 (active)
silmitasertib
  log2 fold change: 0
[2]
  log2 fold change: -0.031
entospletinib
  log2 fold change: 0.051

## PIP4K2B (UniProt P78356)
Sequence of UniProt P78356 (P78356 whole entry, looked up): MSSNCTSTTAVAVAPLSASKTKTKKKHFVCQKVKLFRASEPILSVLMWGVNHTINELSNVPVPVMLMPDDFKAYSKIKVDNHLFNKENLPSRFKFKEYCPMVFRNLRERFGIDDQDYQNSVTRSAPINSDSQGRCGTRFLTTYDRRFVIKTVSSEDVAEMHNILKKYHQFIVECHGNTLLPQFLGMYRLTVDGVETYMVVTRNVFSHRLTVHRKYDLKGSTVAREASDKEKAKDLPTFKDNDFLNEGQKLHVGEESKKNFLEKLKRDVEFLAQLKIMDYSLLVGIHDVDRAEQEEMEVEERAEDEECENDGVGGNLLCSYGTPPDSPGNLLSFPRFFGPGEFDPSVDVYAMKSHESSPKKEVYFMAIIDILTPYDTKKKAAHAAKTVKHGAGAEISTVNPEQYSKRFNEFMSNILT
[1]
  log2 fold change: 0.005
vorinostat
  log2 fold change: 0.074
silmitasertib
  log2 fold change: 0.221
[2]
  log2 fold change: 0.073
entospletinib
  log2 fold change: -0.013

## POLR2M (UniProt Q6EEV4)
[1]
  log2 fold change: 0.146
vorinostat
  log2 fold change: -0.019
silmitasertib
  log2 fold change: -0.069
[2]
  log2 fold change: 0.06
entospletinib
  log2 fold change: -0.022

## PIM1 isoform 2 (UniProt P11309)
Sequence of UniProt P11309 (P11309 whole entry, looked up): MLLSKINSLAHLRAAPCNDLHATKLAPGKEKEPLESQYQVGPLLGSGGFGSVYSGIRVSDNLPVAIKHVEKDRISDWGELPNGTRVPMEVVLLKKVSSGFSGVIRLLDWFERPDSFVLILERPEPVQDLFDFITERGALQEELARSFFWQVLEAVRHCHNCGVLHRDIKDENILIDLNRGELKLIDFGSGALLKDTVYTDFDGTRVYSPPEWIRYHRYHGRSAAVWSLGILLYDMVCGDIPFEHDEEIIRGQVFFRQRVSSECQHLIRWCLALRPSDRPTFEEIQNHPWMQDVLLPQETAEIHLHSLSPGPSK
[1]
  log2 fold change: 0.098
vorinostat
  log2 fold change: -0.188
silmitasertib
  log2 fold change: 0.212
[2]
  log2 fold change: 0.019
entospletinib
  log2 fold change: 0.008

## PES1 (UniProt O00541)
[1]
  log2 fold change: 0.03
vorinostat
  log2 fold change: -0.193
silmitasertib
  log2 fold change: 0.037
[2]
  log2 fold change: 0.014
entospletinib
  log2 fold change: -0.015

## PRKD3 (UniProt O94806)
[1]
  log2 fold change: -0.116
vorinostat
  log2 fold change: -0.182
silmitasertib
  log2 fold change: 0.224
[2]
  log2 fold change: 0.076
entospletinib
  log2 fold change: 0.013

## QKI (UniProt Q96PU8)
[1]
  log2 fold change: -0.008
vorinostat
  log2 fold change: -0.147
silmitasertib
  log2 fold change: 0.021
[2]
  log2 fold change: 0.045
entospletinib
  log2 fold change: 0.007

## PRC1 (UniProt O43663)
[1]
  log2 fold change: 0.012
vorinostat
  log2 fold change: -0.387 (active)
silmitasertib
  log2 fold change: 0.046
[2]
  log2 fold change: -0.02
entospletinib
  log2 fold change: 0.023

## PTGR2 (UniProt Q8N8N7)
[1]
  log2 fold change: -0.083
vorinostat
  log2 fold change: 0.656 (active)
silmitasertib
  log2 fold change: -0.002
[2]
  log2 fold change: 0.11
entospletinib
  log2 fold change: -0.005

## PTPN2 (UniProt P17706)
[1]
  log2 fold change: -0.005
vorinostat
  log2 fold change: -0.298 (active)
silmitasertib
  log2 fold change: 0.024
[2]
  log2 fold change: -0.002
entospletinib
  log2 fold change: 0.07

## PRKCSH (UniProt K7ELL7)
[1]
  log2 fold change: 0.132
vorinostat
  log2 fold change: 0.109
silmitasertib
  log2 fold change: 0.016
[2]
  log2 fold change: 0.016
entospletinib
  log2 fold change: -0.097

## PYURF (UniProt Q96I23)
Sequence of UniProt Q96I23 (Q96I23 whole entry, looked up): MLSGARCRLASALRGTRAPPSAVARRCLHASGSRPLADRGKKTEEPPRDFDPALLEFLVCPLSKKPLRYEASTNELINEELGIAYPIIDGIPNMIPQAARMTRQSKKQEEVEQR
[1]
  log2 fold change: -0.346 (active)
vorinostat
  log2 fold change: -0.007
silmitasertib
  log2 fold change: -0.001
[2]
  log2 fold change: -0.055
entospletinib
  log2 fold change: -0.048

## PFAS (UniProt O15067)
[1]
  log2 fold change: 0.029
vorinostat
  log2 fold change: -0.272 (active)
silmitasertib
  log2 fold change: 0.022
[2]
  log2 fold change: 0.031
entospletinib
  log2 fold change: 0.016

## POLR2B (UniProt P30876)
[1]
  log2 fold change: 0.03
vorinostat
  log2 fold change: -0.344 (active)
silmitasertib
  log2 fold change: 0.034
[2]
  log2 fold change: 0.024
entospletinib
  log2 fold change: -0.008

## POLB (UniProt P06746)
[1]
  log2 fold change: 0.027
vorinostat
  log2 fold change: -0.302 (active)
silmitasertib
  log2 fold change: -0.106
[2]
  log2 fold change: -0.023
entospletinib
  log2 fold change: 0.022

## PPP1R8 (UniProt Q12972)
[1]
  log2 fold change: 0.02
vorinostat
  log2 fold change: 0.04
silmitasertib
  log2 fold change: -0.009
[2]
  log2 fold change: -0.017
entospletinib
  log2 fold change: 0.025

## PI4KA (UniProt P42356)
[1]
  log2 fold change: -0.011
vorinostat
  log2 fold change: -0.426 (active)
silmitasertib
  log2 fold change: 0.077
[2]
  log2 fold change: 0.004
entospletinib
  log2 fold change: 0.031

## PTK2B (UniProt Q14289)
Sequence of UniProt Q14289 (Q14289 whole entry, looked up): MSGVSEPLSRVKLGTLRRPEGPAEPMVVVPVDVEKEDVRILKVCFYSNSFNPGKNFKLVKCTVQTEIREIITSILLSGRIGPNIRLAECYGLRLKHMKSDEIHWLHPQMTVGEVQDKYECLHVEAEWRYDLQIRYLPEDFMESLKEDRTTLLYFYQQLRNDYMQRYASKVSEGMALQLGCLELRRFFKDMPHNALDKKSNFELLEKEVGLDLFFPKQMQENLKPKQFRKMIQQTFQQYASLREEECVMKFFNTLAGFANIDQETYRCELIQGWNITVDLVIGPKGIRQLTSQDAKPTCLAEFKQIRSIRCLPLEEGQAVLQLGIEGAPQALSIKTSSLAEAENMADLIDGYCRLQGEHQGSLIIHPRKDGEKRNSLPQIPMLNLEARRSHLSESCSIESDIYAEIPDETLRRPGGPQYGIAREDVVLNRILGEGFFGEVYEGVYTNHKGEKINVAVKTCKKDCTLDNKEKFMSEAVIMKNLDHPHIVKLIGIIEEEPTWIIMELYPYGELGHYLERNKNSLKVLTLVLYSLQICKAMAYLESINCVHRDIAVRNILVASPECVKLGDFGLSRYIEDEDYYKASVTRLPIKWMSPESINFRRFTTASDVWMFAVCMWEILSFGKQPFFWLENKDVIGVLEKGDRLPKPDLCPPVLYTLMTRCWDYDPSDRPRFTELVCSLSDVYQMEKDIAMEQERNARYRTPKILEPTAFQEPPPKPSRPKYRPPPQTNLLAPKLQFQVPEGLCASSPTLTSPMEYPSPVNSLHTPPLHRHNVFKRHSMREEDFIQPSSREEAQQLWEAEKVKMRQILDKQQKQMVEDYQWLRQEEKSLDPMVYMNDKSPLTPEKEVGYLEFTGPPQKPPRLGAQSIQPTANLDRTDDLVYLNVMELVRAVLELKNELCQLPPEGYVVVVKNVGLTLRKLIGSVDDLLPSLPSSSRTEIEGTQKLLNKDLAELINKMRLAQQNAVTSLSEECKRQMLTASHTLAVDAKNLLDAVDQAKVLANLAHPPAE
[1]
  log2 fold change: 0.016
vorinostat
  log2 fold change: -0.339 (active)
silmitasertib
  log2 fold change: 0.021
[2]
  log2 fold change: -0.088
entospletinib
  log2 fold change: -0.002

## POLA1 (UniProt P09884)
[1]
  log2 fold change: 0.009
vorinostat
  log2 fold change: -0.293 (active)
silmitasertib
  log2 fold change: -0.019
[2]
  log2 fold change: 0.006
entospletinib
  log2 fold change: -0.016

## POGK (UniProt Q9P215)
[1]
  log2 fold change: 0.018
vorinostat
  log2 fold change: -0.173
silmitasertib
  log2 fold change: 0.002
[2]
  log2 fold change: -0.083
entospletinib
  log2 fold change: 0.3

## PRIM1 (UniProt P49642)
[1]
  log2 fold change: -0.015
vorinostat
  log2 fold change: -0.284 (active)
silmitasertib
  log2 fold change: 0.049
[2]
  log2 fold change: 0.024
entospletinib
  log2 fold change: 0.035

## PYCR2 (UniProt Q96C36)
Sequence of UniProt Q96C36 (Q96C36 whole entry, looked up): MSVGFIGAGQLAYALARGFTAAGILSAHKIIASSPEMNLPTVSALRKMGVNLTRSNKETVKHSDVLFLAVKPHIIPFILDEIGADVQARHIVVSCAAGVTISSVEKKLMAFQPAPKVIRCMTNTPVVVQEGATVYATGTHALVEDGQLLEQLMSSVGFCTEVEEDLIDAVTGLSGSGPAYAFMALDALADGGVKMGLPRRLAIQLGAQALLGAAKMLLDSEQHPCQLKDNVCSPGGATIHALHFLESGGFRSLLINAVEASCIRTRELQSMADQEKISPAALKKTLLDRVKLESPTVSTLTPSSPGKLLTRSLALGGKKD
[1]
  log2 fold change: 0.002
vorinostat
  log2 fold change: 0.1
silmitasertib
  log2 fold change: -0.008
[2]
  log2 fold change: 0.015
entospletinib
  log2 fold change: 0

## PMPCA (UniProt Q10713)
[1]
  log2 fold change: 0.031
vorinostat
  log2 fold change: 0.033
silmitasertib
  log2 fold change: -0.044
[2]
  log2 fold change: 0.003
entospletinib
  log2 fold change: -0.019
